Shown are actives, neighbours in structure and some others; about 12% of the full set was active somewhere.
BAZ2B block – inhibitors of human BAZ2B bromodomain; AlphaScreen BAZ2B-H3K14Ac peptide displacement; Potency, µM (titrated, usually from 114 µM), hits mostly inhibitors; 360,000 tested, 4.4% active; note: nearly all actives have a fitted effect of over 60% in size
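BAZ2B 50 nM plus b-H3(5-23)K14Ac 50 nM, PBS pH 7.4/0.01% Tween-20, 30 min RT; compound added (max 110 uM), 30 min RT; streptavidin donor/Ni-chelate acceptor beads 10 ug/mL final, 20 min dark; AlphaScreen read.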
JMJD2A Tudor inh – JMJD2A Tudor domain (human) inhibition. O75164. AlphaScreen JMJD2A-Tudor / H3K4me3 peptide binding. Potency, µM (titrated, usually from 114 µM), hits mostly inhibitors. 390,000 tested, 4.4% active. AID 504339; note: nearly all actives have a fitted effect of over 50% in size
Target sequence (O75164 whole entry, looked up, the tested form may be a part): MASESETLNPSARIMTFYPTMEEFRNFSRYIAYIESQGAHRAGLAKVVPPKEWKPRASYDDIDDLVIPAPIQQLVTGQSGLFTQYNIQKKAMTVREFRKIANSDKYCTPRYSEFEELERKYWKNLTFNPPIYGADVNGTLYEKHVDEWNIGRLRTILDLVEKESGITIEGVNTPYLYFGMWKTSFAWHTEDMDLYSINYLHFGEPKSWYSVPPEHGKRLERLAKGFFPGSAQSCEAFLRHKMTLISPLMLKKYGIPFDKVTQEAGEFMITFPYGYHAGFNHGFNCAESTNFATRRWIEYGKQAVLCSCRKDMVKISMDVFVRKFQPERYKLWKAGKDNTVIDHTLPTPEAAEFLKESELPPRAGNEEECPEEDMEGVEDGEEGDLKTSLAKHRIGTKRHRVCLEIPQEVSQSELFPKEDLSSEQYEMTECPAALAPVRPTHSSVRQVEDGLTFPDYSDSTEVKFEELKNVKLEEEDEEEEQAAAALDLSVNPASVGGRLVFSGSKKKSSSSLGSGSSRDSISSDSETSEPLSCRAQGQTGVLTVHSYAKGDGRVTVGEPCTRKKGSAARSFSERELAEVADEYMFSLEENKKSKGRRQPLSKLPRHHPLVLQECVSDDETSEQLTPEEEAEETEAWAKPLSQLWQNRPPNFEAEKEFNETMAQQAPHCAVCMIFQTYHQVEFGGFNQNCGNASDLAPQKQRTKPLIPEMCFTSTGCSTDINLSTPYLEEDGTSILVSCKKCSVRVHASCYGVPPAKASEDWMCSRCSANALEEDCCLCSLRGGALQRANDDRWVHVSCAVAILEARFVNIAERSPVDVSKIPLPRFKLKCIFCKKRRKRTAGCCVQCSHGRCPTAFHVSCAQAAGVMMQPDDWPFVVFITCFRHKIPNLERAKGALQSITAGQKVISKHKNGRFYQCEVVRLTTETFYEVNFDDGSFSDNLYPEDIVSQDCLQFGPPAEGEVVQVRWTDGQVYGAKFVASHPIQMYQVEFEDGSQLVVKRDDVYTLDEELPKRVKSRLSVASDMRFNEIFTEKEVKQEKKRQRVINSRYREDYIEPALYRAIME
G9a block – inhibitors of human histone lysine methyltransferase G9a. Q96KQ7. G9a H3K9 monomethylation, AlphaScreen, 2 h. Potency, µM (highest dose often 102 µM), hits mostly inhibitors. 350,000 tested, 8.8% active; note: nearly all actives have a fitted effect of over 75% in size
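G9a (20 nM) preincubated 15 min RT with compounds, then 500 nM biotinylated H3K9 peptide and 20 uM SAM added; 2 h RT reaction. Monomethyl-H3K9 product detected by AlphaScreen with anti-H3K9me1 antibody, streptavidin donor and anti-rabbit IgG acceptor beads.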
HP1b chromo inh – HP1-beta chromodomain-methylated histone interaction inhibition; P83916; AlphaScreen HP1-beta / biotin-H3K9me3 peptide binding; Potency, µM (top dose mostly 114 µM), usual class: inhibitors; 390,000 tested, 0.56% active; AID 540317; note: nearly all actives have a fitted effect of over 70% in size
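Compound inhibition of the preformed complex between 50 nM HP1-beta and 50 nM biotinylated H3K9me3 peptide was read by AlphaScreen. Buffer was PBS pH 7.4 with 0.01% Tween-20. Incubations ran 30 min at room temperature, with 10 ug/mL donor/acceptor beads.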
Sfp inh – blocks B. subtilis Sfp PPTase activity; Biochemical Sfp PPTase activity, qHTS; Potency, µM, usual class: inhibitors; 310,000 tested, 3.5% active; Q9F4F7;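 note: the enzyme is Sfp with the accession as filed and its product quenches rhodamine fluorescence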
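After 15 min at room temperature with compound, 15 nM Sfp received 5 uM rhodamine-CoA plus 12.5 uM BHQ-2-ybbR (50 mM Hepes pH 7.6, 10 mM MgCl2). Rate came from the fluorescence difference over 30 min, ex 525/em 598 nm.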
Hits are given with their value; . = inactive; ? = inconclusive; / = no result given; ! = repeats disagree; [ ] = dose if it differs, or a comment. Calls come from the whole dose curve; as a rule, active = well fitted curve in the direction sought with a large enough effect; inconclusive = small, poorly fitted or top-dose-only effect, or another doubt; inactive = no such curve, though single readings can be large; an effect the other way counts as inactive or inconclusive.

SMILES	BAZ2B block	JMJD2A Tudor inh	G9a block	HP1b chromo inh	Sfp inh
O=C(NC(=S)Nc1ccccc1Cl)c1ccco1	.	.	.	.	.
NC(=O)c1ccsc1NC(=O)CCS(=O)(=O)c1ccc(Cl)cc1	.	.	35µM	.	/
COc1ccc(NC(=O)c2sc(=S)[nH]c2N)cc1	?	35µM	?	.	56µM
Cc1ccc(C2CC(=O)Oc3cc(C)c(Cl)cc32)cc1 (configuration not stated)	/	/	.	/	?
COc1ccc(S(=O)(=O)Oc2cc(C(=S)N3CCOCC3)ccc2OC)cc1	.	.	35µM	.	.
O=C(NN1C(=O)/C(=C/c2cccs2)SC1=S)c1ccncc1	.	.	45µM	.	79µM
Cc1ccc(NCC(O)C(O)C(O)CO)c(N=Nc2ccccc2)c1C (configuration not stated)	11.2µM	?	.[12.7 µM]	?	.
CCOc1ncccc1C(=O)Nc1ccc(C)c(S(=O)(=O)N2CCCCCC2)c1	.	20µM	.	.	/
Cc1ccc(C)c(OCC(=O)Nc2ccc(N3CCOCC3)cc2)c1	?	?	31.6µM	.	.
CCC(=S)/C=C1\Sc2ccc3ccccc3c2N1CCCS(=O)(=O)O	?	/	?	/	35.5µM
Cc1ccc(C)c(SCC(=O)Nc2cc(S(=O)(=O)N3CCOCC3)ccc2C)c1	.	.	14µM	.	/
CCOc1ccc(C(=O)Nc2ccc(-c3nc4ccccc4s3)c(C)c2)cc1OCC	.	.	.	.	/
COc1ccccc1-c1cncnc1NCCNC(C)=O	/	/	.[0.501 µM]	/	79µM
O=C(NNc1ccccc1[N+](=O)[O-])Nc1ccc(F)cc1	.	.	3.55µM	.	.
Cc1cc2ccccn2c1C(=O)Nc1ccc(Cl)cc1	.	.	.	.	.
Clc1ccccc1OCc1nnc(-c2ccccc2)o1	.	?	.	.	.
O=C(O)c1ccccc1NC(=O)C(c1ccccc1)c1ccccc1	/	.	/	.	/
COc1ccc(OC)c(NS(=O)(=O)c2ccc(Cl)s2)c1	.	.	?	.	.
O=C(O)c1ccccc1CSc1nc2ccccc2[nH]1	.	.	50.1µM	.	.
O=C(CN1CCCc2ccccc21)N1CCc2ccccc21	?	.	?	.	.
CCn1c(SCC(=O)Nc2ccccc2C(=O)OC)nc2c1c(=O)n(C)c(=O)n2C	.	/	28.2µM	/	.
CCOC(=O)C1CCN(CC(C)(C)NS(=O)(=O)c2ccccc2)CC1	.	1.78µM	?	79.4µM	.
O=C(CN(C(=O)CCC(=O)Nc1ccccn1)c1cccc(F)c1)NCc1ccc(F)cc1	.	.	.	.	.
Cc1nc(N2CCOCC2)c2nc(-c3ccccc3)n(CCN3CCOCC3)c2n1	/	/	/	/	.
CC(Oc1ccc(Cl)cc1)C(=O)NCCCn1ccnc1 (configuration not stated)	.	.	.	.	.
SMILES	BAZ2B block	JMJD2A Tudor inh	G9a block	HP1b chromo inh	Sfp inh
O=C(CSc1nnc(CNc2ccc(F)cc2)n1Cc1ccccc1)NCc1ccco1	.	?	.	.	.
O=C(COC(=O)CCSc1ccc(Cl)cc1)NCc1ccco1	?	.	.	.	?
OCCCNC(=S)NC1CCCC1	.	.	.[12.7 µM]	.	.
O=C(Nc1ccnn1C1CCN(Cc2ccc(O)c(Cl)c2)CC1)C1CCCC1	.	.	.	.	.
CCN1C(=NCCOC)N[C@@H](c2cccc(C(F)(F)F)c2)C(C(=O)OC)=C1C	?	16µM	/	.	.
Cc1nc2c3ccccc3n(Cc3ccccc3F)c2s1	?	.	?	.	.
CN1CCCN(C(=O)CNC(=O)c2ccccc2Br)CC1	/	.	/	.	/
O=C(CN1CCCc2ccccc21)Nc1cc(S(=O)(=O)N2CCCC2)ccc1Cl	.	.	25µM	.	/
Cc1cccc(NC(=S)NNc2cccc(Cl)c2)c1	10µM	56µM	32µM	10µM	.
CC(C)SC1=NC(C)(C)C=C(/C=C/c2c(Cl)cccc2Cl)N1	.	.	45µM	.	.
COc1cc(C(=O)C(=O)c2cc(OC)c(O)c(OC)c2)cc(OC)c1O	.	.	45µM	.	.
CCCCN1CN(S(=O)(=O)c2cccs2)c2nc3ccccc3nc21	.	/	?	/	?
O=C(COC(=O)c1ccccc1[N+](=O)[O-])c1ccc2c(c1)OCO2	.	.	?	.	/
Cc1c(Cc2ccccc2)sc(NC(=O)Cc2ccccc2)c1C(N)=O	/	.	/	.	/
CC1=C(CC(=O)O)c2cc(F)ccc2/C1=C/c1ccc(S(C)=O)cc1 (configuration not stated)	.	.	50µM	.	.
COc1cccc(C(=O)NCc2cn3ccsc3n2)c1	.	.	?	.	.
O=[N+]([O-])c1cccc(Nc2nc(Cl)nc(Cl)n2)c1	89µM	.	?	.	.
CCOC(=O)NC(=O)CSc1nc2ccccc2[nH]1	?	.	56µM	.	.
COC(=O)c1cc2c(ccn2-c2ccc(F)cc2)n1CC(C)C	?	?	44.7µM	.	.
CCCSc1nnc(Cc2cc(=O)[nH]c(=O)[nH]2)n1-c1cc(C)ccc1C	.	14µM	?	.	.
Cc1ccc(S(=O)(=O)N2CCN(C(=O)CN3CCN(c4ccc(O)cc4)CC3)CC2)cc1	/	44.7µM	/	?	/
Nc1c(N=Nc2cccc(Cl)c2)c(=O)[nH]n1-c1ccccc1	.	.	.	.	.
CC1CCCC(C)N1C(=O)CSc1nnc(COc2cccc3cccnc23)o1 (configuration not stated)	.	.	/	.	.
CCc1ccc(CN2CCCC(C(=O)N3CCCCC3)C2)cc1 (configuration not stated)	79.4µM	44.7µM	8.91µM	.	.
Cc1cccnc1Nc1nc(-c2ccc(O)c(O)c2)cs1	40µM	45µM	11µM	?	50µM

Compound activity as filed in PubChem BioAssay.
